{
  "source": "ChEMBL document CHEMBL1201862",
  "about": "“PubChem BioAssay data set” (2004)",
  "note": "Hit rate of the full screen: of about 400,000 compounds, about 2,100 (0.53%) were called active. Another 14% or so got no clear call; they are omitted. This is one part of a sample in which actives are shown more often than they occur. No rule for the calls is given here.",
  "data": [
    {"target": "Ataxin-2 (Homo sapiens) (UniProt Q99700)", "sequence (Q99700 whole entry)": "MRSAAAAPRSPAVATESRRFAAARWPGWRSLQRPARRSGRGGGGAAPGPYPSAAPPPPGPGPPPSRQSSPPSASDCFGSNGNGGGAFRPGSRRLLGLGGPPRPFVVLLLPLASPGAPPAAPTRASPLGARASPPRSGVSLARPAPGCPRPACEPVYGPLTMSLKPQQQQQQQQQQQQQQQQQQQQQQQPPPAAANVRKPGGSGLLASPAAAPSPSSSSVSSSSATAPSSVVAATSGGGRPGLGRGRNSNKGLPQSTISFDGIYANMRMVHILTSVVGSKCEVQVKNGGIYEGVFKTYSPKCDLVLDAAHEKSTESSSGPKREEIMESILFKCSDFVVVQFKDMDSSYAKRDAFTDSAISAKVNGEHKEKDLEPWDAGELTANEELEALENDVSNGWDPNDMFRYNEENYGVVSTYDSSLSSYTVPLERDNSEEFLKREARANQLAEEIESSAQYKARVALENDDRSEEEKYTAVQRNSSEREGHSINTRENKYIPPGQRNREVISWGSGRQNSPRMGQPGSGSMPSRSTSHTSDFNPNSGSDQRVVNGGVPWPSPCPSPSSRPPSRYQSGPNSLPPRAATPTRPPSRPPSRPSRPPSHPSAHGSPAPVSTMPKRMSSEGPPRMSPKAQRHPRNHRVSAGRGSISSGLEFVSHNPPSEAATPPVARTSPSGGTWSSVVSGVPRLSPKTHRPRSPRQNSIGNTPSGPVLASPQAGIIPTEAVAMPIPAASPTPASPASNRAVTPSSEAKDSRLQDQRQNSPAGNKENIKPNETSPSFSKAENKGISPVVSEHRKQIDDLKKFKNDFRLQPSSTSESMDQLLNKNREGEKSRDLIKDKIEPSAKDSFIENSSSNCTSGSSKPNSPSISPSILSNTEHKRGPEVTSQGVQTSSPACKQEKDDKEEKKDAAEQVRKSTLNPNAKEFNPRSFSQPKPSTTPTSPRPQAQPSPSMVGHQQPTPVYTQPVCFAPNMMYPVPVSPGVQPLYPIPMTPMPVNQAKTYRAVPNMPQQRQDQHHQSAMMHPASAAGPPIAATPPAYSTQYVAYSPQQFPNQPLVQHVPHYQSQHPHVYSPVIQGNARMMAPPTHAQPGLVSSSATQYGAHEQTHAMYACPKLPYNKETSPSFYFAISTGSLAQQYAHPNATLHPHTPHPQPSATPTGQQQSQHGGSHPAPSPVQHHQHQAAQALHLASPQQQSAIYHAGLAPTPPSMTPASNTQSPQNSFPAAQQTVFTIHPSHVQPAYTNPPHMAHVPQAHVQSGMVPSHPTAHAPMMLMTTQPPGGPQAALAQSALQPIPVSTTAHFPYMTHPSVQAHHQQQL", "test": "qHTS for Inhibitors of ATXN expression.", "format": "functional", "values": [
      {"smiles": "CCOC(=O)c1cc2c(=O)n3ccccc3nc2n(CC2CCCO2)/c1=N\\C(=O)c1ccc(C(C)(C)C)cc1", "note": "(centres undefined)", "Potency": "inactive"},
      {"smiles": "C/N=c1\\scc(-c2ccc(OC)cc2)n1/N=C(\\C)c1cccnc1", "Potency": "inactive"},
      {"smiles": "Cc1cc(NC(=O)CSc2nc(=O)cc(N)n2-c2ccc(C)c(C)c2)no1", "Potency": "inactive"},
      {"smiles": "CCC(=O)c1ccc(/C=C/c2nc3ccccc3n2C)o1", "Potency": "inactive"},
      {"smiles": "Cc1[nH]c2ccccc2c1/C=C/C(=O)c1ccncc1", "Potency": "inactive"},
      {"smiles": "CS(=O)(=O)c1ccc(Cl)c(NC(=O)CSc2n[nH]c(-c3cccs3)n2)c1", "Potency": "inactive"},
      {"smiles": "CSc1ccccc1NC(=O)c1cc(-c2cccnc2)nc2ccc(Br)cc12", "Potency": "42.3 µM (active)"},
      {"smiles": "COc1ccc2oc3cc(NCCN(C)C)ccc3c(=O)c2c1", "Potency": "inactive"},
      {"smiles": "CC(=O)n1cc(C(C[N+](=O)[O-])SCCN)c2ccccc21", "note": "(centres undefined)", "Potency": "22.4 µM (active)"},
      {"smiles": "CC1CC(=NNC(=O)C2COc3ccccc3O2)CC(C)(C)C1", "note": "(centres undefined)", "Potency": "inactive"},
      {"smiles": "CCOC(=O)c1cccc(Nc2nc(C(=O)OCC)nc3ccccc23)c1", "Potency": "39.8 µM (active)"},
      {"smiles": "Cc1nnsc1C(=O)NNc1ccc(Cl)cc1", "Potency": "inactive"},
      {"smiles": "COc1ccc(-c2nn(-c3ccccc3)cc2C(=O)Nc2ccc(C(=O)O)cc2)cc1OC", "Potency": "inactive"},
      {"smiles": "COc1ccc(NC(=S)N2CCC(C(=O)c3ccc(Cl)cc3)CC2)cc1", "Potency": "inactive"},
      {"smiles": "CCCN(CCC)C(=O)CSc1c2c(nc3ccc(Cl)cc13)CCCC2", "Potency": "39.8 µM (active)"},
      {"smiles": "Cc1c(Br)c(=O)oc2c(Br)c(O)c(O)cc12", "Potency": "inactive"},
      {"smiles": "Cn1c2ccccc2c(=O)c2ccc(Cl)cc21", "Potency": "inactive"},
      {"smiles": "C=CCN1C(=O)/C(=C/c2ccc(OC)cc2)S/C1=N/c1nccs1", "Potency": "inactive"},
      {"smiles": "COc1cc(N2N=C(c3ccccc3)CC2c2ccccc2)c(C=O)cc1C=O", "note": "(centres undefined)", "Potency": "inactive"},
      {"smiles": "Cc1c2c(=O)n(-c3nc4ccccc4s3)nc-2cc(O)n1Cc1ccccc1", "Potency": "inactive"},
      {"smiles": "O=C(CN1C(=O)NC2(CCc3ccccc32)C1=O)Nc1ccc(Br)cc1F", "note": "(centres undefined)", "Potency": "inactive"},
      {"smiles": "Oc1nc2ccccc2nc1/C=C/c1ccc(Cl)cc1", "Potency": "inactive"},
      {"smiles": "COCCCn1c(N)c(-c2nc3ccccc3n2C)c2nc3ccccc3nc21", "Potency": "inactive"},
      {"smiles": "Cc1ccc(/N=C/c2nc(/C=C/c3cccc([N+](=O)[O-])c3)oc2O)cc1", "Potency": "39.8 µM (active)"},
      {"smiles": "O=C(NCCOc1ccccc1Cl)c1cccc2c1C(=O)c1ccc(Cl)cc1S2(=O)=O", "Potency": "35.5 µM (active)"},
      {"smiles": "COc1cc2c(cc1/C=C1/NC(=O)N(CC(=O)Nc3ccccc3)C1=O)OCO2", "Potency": "inactive"},
      {"smiles": "CC1CN(C(=O)COC(=O)c2ccc(NC(=O)CC#N)cc2)CC(C)O1", "note": "(centres undefined)", "Potency": "inactive"},
      {"smiles": "Oc1nc(-c2ccccc2)nc2sc(-c3ccccc3)cc12", "Potency": "inactive"},
      {"smiles": "Cc1cc(C(=O)CCl)c(C)n1CC1COc2ccccc2O1", "note": "(centres undefined)", "Potency": "26.7 µM (active)"},
      {"smiles": "CC(=O)c1cc2c(cc1NC(=O)CSc1nc3cc(C)ccc3[nH]1)OCO2", "Potency": "inactive"},
      {"smiles": "Cc1ccc(C2C=C(c3ccc(F)cc3)Nc3nc(CCCO)nn32)cc1", "note": "(centres undefined)", "Potency": "inactive"},
      {"smiles": "Cc1c(C(=O)Nc2ccc(S(=O)(=O)N(C)C3CCN(C)CC3)cc2)oc2c(Cl)cccc12", "Potency": "39.8 µM (active)"},
      {"smiles": "CCOC(=O)c1cc2c(=O)n3ccccc3nc2n(CC2CCCO2)/c1=N\\C(=O)c1ccccc1F", "note": "(centres undefined)", "Potency": "inactive"},
      {"smiles": "O=C(Cn1ncc(Cl)c(Cl)c1=O)NC1CCCCC1", "Potency": "28.2 µM (active)"},
      {"smiles": "CNC(=O)c1cc2c(=O)n3cccc(C)c3nc2n(C(C)C)c1=N", "Potency": "inactive"},
      {"smiles": "CCOC(=O)c1c(C)n(O)c2ccc(Cl)cc2c1=O", "Potency": "inactive"},
      {"smiles": "COC(=O)C1=C(C)N(Cc2ccccc2)C(NCc2ccccc2)=N[C@H]1c1cccc(F)c1", "Potency": "31.6 µM (active)"},
      {"smiles": "COc1cccc(/C=C2/SC(=S)N(CC(=O)NNC(=O)c3ccccc3OC)C2=O)c1", "Potency": "inactive"},
      {"smiles": "O=C(O)CSCC(=O)NCc1c(Cl)cccc1Oc1ccccc1", "Potency": "inactive"},
      {"smiles": "CCc1nc2c(OCc3ccc(Cl)cc3Cl)cccn2c1N(C)C(C)=O", "Potency": "31.6 µM (active)"},
      {"smiles": "COc1ccc(OC)c(NC(=O)CCN2CCN(C/C=C/c3ccccc3)CC2)c1", "Potency": "inactive"},
      {"smiles": "COc1ccc(CCN(Cc2cc3cc(C)ccc3nc2O)C(C)=O)cc1OC", "Potency": "inactive"},
      {"smiles": "COc1cc(C2CC(c3cccs3)=NN2C(=O)CCl)ccc1OC(F)F", "note": "(centres undefined)", "Potency": "39.8 µM (active)"},
      {"smiles": "CCCCCCc1cc2cc(-c3nnc(-c4ccccc4)o3)c(=O)oc2cc1O", "Potency": "inactive"},
      {"smiles": "N#Cc1ccc(/C=C\\c2[nH]ccc3c4ccccc4nc2-3)cc1", "Potency": "inactive"},
      {"smiles": "CNC(=S)N/N=C(\\C)c1ccc2c(c1)OCO2", "Potency": "44.7 µM (active)"},
      {"smiles": "CC(C)Oc1ccc(C(=O)/C=C2/C(=O)Nc3ccccc32)cc1", "Potency": "39.8 µM (active)"},
      {"smiles": "C=CCn1c(=N)c(C(=O)NCCCOC)cc2c(=O)n3cccc(C)c3nc21", "Potency": "inactive"},
      {"smiles": "CC[C@H](CO)Oc1cc(NCc2ccc(Cl)c(Cl)c2)c2ncn(C(C)C)c2c1", "Potency": "35.5 µM (active)"},
      {"smiles": "Cc1ccc(NC(=O)CC2Nc3ccccc3NC2=O)cc1C", "note": "(centres undefined)", "Potency": "inactive"},
      {"smiles": "Cc1cc(C(=O)N/N=C/c2cc(Br)cc(Br)c2OC(=O)c2cccc(F)c2)[nH]n1", "Potency": "inactive"},
      {"smiles": "CC(NC1=NS(=O)(=O)c2ccccc21)C(=O)Nc1ccc(F)cc1Cl", "note": "(centres undefined)", "Potency": "inactive"},
      {"smiles": "Cc1nn(-c2ccccc2)nc1C(=O)NNC(=O)c1cccc2ccccc12", "Potency": "inactive"},
      {"smiles": "O=C(CCl)Nc1ccc(Oc2cnc3ccccc3n2)cc1", "Potency": "20 µM (active)"},
      {"smiles": "COc1cc(/C=N\\NS(=O)(=O)c2ccccc2)cc(OC)c1OC", "Potency": "inactive"},
      {"smiles": "FC(F)(F)c1cnc(NNC(=S)Nc2ccccc2)c(Cl)c1", "Potency": "inactive"},
      {"smiles": "NC(=O)c1nsc(C(=O)N(c2ccccc2)C(C(=O)NCC2CCCO2)c2ccc3ncccc3c2)c1N", "note": "(centres undefined)", "Potency": "inactive"},
      {"smiles": "COc1ccc(C2=NN(c3ccccc3)C(c3cccs3)C2)cc1", "note": "(centres undefined)", "Potency": "inactive"},
      {"smiles": "COc1ccc(Cl)cc1NC(=O)C(OC)c1ccccc1", "note": "(centres undefined)", "Potency": "inactive"},
      {"smiles": "O=C1/C(=C/NCc2ccccn2)c2ccccc2C(=O)N1c1ccccc1", "Potency": "inactive"},
      {"smiles": "Cc1cc(C)c(S(=O)(=O)NCc2ccc3c(c2)OCO3)c(C)c1", "Potency": "inactive"},
      {"smiles": "CCOc1cc(/C=C2/C(=N)N3N=C(CC(=O)N4CCCC4)SC3=NC2=O)ccc1O", "Potency": "inactive"},
      {"smiles": "COc1ccc2ccc3cccc[n+]3c2c1", "Potency": "inactive"},
      {"smiles": "COc1cccc(CNC(=O)C2CCN(c3nnc(N4CCCC4=O)s3)CC2)c1", "Potency": "inactive"}
    ]}
  ]
}
